A short description of assay [1]: qHTS RealTime-Glo MT Cell Viability Assay in HepG2 cells - 40 hour (AID 1224870). Note: nearly all actives have a fitted effect of over 50% in size. Note: potency is the fitted concentration of half-maximal effect. The procedure, abridged:
(§1)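 Real-time viability: cells seeded at 600 per well together with NanoLuc and cell-permeant prosubstrate, compounds added after 5 h incubation. Luminescence tracked at 0, 8, 16, 24, 32 and 40 h of exposure.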
(qHTS replaces the single test concentration by a dilution series.)

Assay [2] in a line: A CellTox Green Cytotoxicity Assay to monitor cytotoxicity in HEK293 cells - 40 hour (AID 1224871). Note: nearly all actives have a fitted effect of over 45% in size. Note: potency is the fitted concentration of half-maximal effect. The procedure, abridged:
(§2)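 Fluorescence from a DNA-binding dye excluded by viable cells was measured repeatedly in the same HEK293 wells (600 cells/well) during continuous compound exposure at 37 C. Each assay gives one read point: 0, 8, 16, 24, 32 or 40 h.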

Assay [3] can be described thus: qHTS RealTime-Glo MT Cell Viability Assay in HEK293 cells - 16 hour (AID 1224872). Note: nearly all actives have a fitted effect of over 50% in size. Note: potency is the fitted concentration of half-maximal effect. Summed up: (§3)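 Quantitative high-throughput screen of the Tox21 10K library in HEK293: cells and RealTime-Glo reagents plated together, compound added at 5 h, luminescence monitored through 40 h at 37 C.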
A short description of assay [4]: qHTS RealTime-Glo MT Cell Viability Assay in HepG2 cells - 8 hour (AID 1224873). Note: nearly all actives have a fitted effect of over 55% in size. The procedure, abridged:
as §1

The nature of assay [5]: A CellTox Green Cytotoxicity Assay to monitor cytotoxicity in HEK293 cells - 24 hour (AID 1224875). Note: nearly all actives have a fitted effect of over 45% in size. Note: potency is the fitted concentration of half-maximal effect. The procedure, abridged: as §2
A short description of assay [6]: A CellTox Green Cytotoxicity Assay to monitor cytotoxicity in HepG2 cells - 16 hour (AID 1224876). Note: nearly all actives have a fitted effect of over 45% in size. Note: potency is the fitted concentration of half-maximal effect. Summed up:
(§4)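 Real-time cytotoxicity: fluorescence of a cell-impermeant cyanine dye binding DNA of dead HepG2 cells, measured repeatedly (0–40 h) during compound exposure at 37 C. Cells seeded 600/well with reagent, dosed after 5 h.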

Assay [7] can be described thus: qHTS RealTime-Glo MT Cell Viability Assay in HepG2 cells - 32 hour (AID 1224877). Note: nearly all actives have a fitted effect of over 55% in size. Note: potency is the fitted concentration of half-maximal effect. Summed up:
(§5)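 Compound treatment began 5 h after plating HepG2 cells (600/well) with NanoLuc luciferase and prosubstrate. Plates stayed at 37 C for 40 h; luminescence was captured at six time points, 0 h through 40 h.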

Assay [8] can be described thus: A CellTox Green Cytotoxicity Assay to monitor cytotoxicity in HepG2 cells - 24 hour (AID 1224878). Note: nearly all actives have a fitted effect of over 45% in size. Note: potency is the fitted concentration of half-maximal effect. Summed up:
as §4

Assay [9] can be described thus: A CellTox Green Cytotoxicity Assay to monitor cytotoxicity in HepG2 cells - 40 hour (AID 1224879). Note: nearly all actives have a fitted effect of over 40% in size. Note: potency is the fitted concentration of half-maximal effect. Summed up:
as §4

Assay [10] can be described thus: qHTS RealTime-Glo MT Cell Viability Assay in HEK293 cells - 0 hour (AID 1224880). Note: nearly all actives have a fitted effect of over 45% in size. Note: potency is the fitted concentration of half-maximal effect. Summed up:
(§6)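 Luminescence, which tracks viable cell number through reduction of the prosubstrate to a NanoLuc substrate, was read over continuous 37 C culture. Cells (600/well) were premixed with reagent and rested 5 h before 23 nL of compound in DMSO was pinned.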

Assay [11] can be described thus: A CellTox Green Cytotoxicity Assay to monitor cytotoxicity in HEK293 cells - 32 hour (AID 1224881). Note: nearly all actives have a fitted effect of over 40% in size. Note: potency is the fitted concentration of half-maximal effect. Summed up:
as §2

Assay [12] can be described thus: A CellTox Green Cytotoxicity Assay to monitor cytotoxicity in HepG2 cells - 0 hour (AID 1224882). Note: nearly all actives have a fitted effect of over 35% in size. Summed up:
as §4

Assay [13] can be described thus: A CellTox Green Cytotoxicity Assay to monitor cytotoxicity in HepG2 cells - 32 hour (AID 1224883). Note: nearly all actives have a fitted effect of over 50% in size. Note: potency is the fitted concentration of half-maximal effect. The procedure, abridged:
as §4

Assay [14] in a line: A CellTox Green Cytotoxicity Assay to monitor cytotoxicity in HEK293 cells - 8 hour (AID 1224884). Note: nearly all actives have a fitted effect of over 35% in size. The procedure, abridged:
as §2

The nature of assay [15]: qHTS RealTime-Glo MT Cell Viability Assay in HepG2 cells - 16 hour (AID 1224885). Note: nearly all actives have a fitted effect of over 50% in size. The procedure, abridged: as §5
Assay [16] in a line: qHTS RealTime-Glo MT Cell Viability Assay in HEK293 cells - 24 hour (AID 1224886). Note: nearly all actives have a fitted effect of over 50% in size. Note: potency is the fitted concentration of half-maximal effect. Summed up:
as §3

Assay [17] can be described thus: qHTS RealTime-Glo MT Cell Viability Assay in HEK293 cells - 8 hour (AID 1224887). Note: nearly all actives have a fitted effect of over 50% in size. Note: potency is the fitted concentration of half-maximal effect. Summed up: as §6
A short description of assay [18]: A CellTox Green Cytotoxicity Assay to monitor cytotoxicity in HEK293 cells - 16 hour (AID 1224888). Note: nearly all actives have a fitted effect of over 35% in size. Summed up:
as §2

A short description of assay [19]: qHTS RealTime-Glo MT Cell Viability Assay in HepG2 cells - 0 hour (AID 1224889). Note: nearly all actives have a fitted effect of over 50% in size. Summed up:
as §5

A short description of assay [20]: qHTS RealTime-Glo MT Cell Viability Assay in HEK293 cells - 40 hour (AID 1224874). Note: nearly all actives have a fitted effect of over 50% in size. Note: potency is the fitted concentration of half-maximal effect. Conditions: RealTime-Glo luminescence; max response: stronger effect = lower value. The procedure, abridged:
as §6

Where “and” joins values, the source holds several entries; their conditions need not be identical. Identical values can stand only once. Records with an inconclusive call do not appear. Where a structure was tested more than once in an assay, its records may differ in their call. Calls of active or inactive are those of the source. Calls come from the whole dose curve; as a rule, active = well fitted curve in the direction sought with a large enough effect in the repeat runs; inconclusive = weak or mixed curves; inactive = no such curve, though single readings can be large; an effect the other way counts as inactive or inconclusive.
% is set by controls: 0 for no effect and ±100 for the full control effect.

In the case of `CCOP(=O)(OCC)Oc1ccc([N+](=O)[O-])cc1`, the Potency result in assay [1], in assay [2], in assay [3], in [4], in assay [5] and in assay [6] was “inactive” throughout. Besides, the Potency result in [7], in assay [8], in assay [9], in assay [10], in assay [11] and in assay [12] was “inactive” in each case. The Potency result in assay [13], in assay [14], in [15], in assay [16], in [17] and in [18] was “inactive” in each case. In addition, in assay [19], the Potency result was “inactive”.

Turning to `CN(C)c1ccc(N(C)C)cc1`, the Potency entry in assay [1], in assay [2], in assay [3], in assay [4], in [5] and in assay [6] was “inactive” throughout. Moreover, the Potency entry in assay [7], in assay [8], in assay [9], in [10], in assay [11] and in assay [12] was “inactive” throughout. In addition, the Potency result in [13], in [14], in [15], in [18] and in assay [19] was “inactive” each time. The Potency in assay [17] was 34.8 µM (active).

Turning to `CCCN(CC1CC1)c1c([N+](=O)[O-])cc(C(F)(F)F)cc1[N+](=O)[O-]`, the Potency result in [1], in [2], in [4], in [5], in [6] and in [7] was “inactive” throughout. For the same compound, the Potency result in assay [8], in [9], in [10], in [11], in [12] and in assay [13] was “inactive” throughout. For the same compound, the Potency result in [15], in [16], in [18] and in assay [19] was “inactive” throughout. In addition, the max response in assay [20] is 9.65% (inactive).

As to `C=CC(=O)NCNC(=O)C=C`, the Potency result in assay [1], in assay [2], in [3], in [4], in assay [5] and in assay [6] was “inactive” throughout. For the same compound, the Potency entry in [7], in assay [8], in assay [10], in assay [11], in [12] and in assay [13] was “inactive” throughout. The Potency entry in assay [14], in assay [15], in [16], in assay [17] and in assay [18] was “inactive” throughout.

As for `O=C(CCl)c1ccc(Cl)cc1Cl`, the Potency entry in assay [1] was “inactive and 16.9 µM (active)”; in assay [2] it was 8.49 µM (active); in [3], 4.25 µM (active); in assay [20] it was 17.3 µM (active) and 2.39 µM (active); in [5], 10.7 µM (active); in [6], “inactive and 23.9 µM (active)”. In addition, the Potency result was “inactive and 21.3 µM (active)” in assay [7]; “inactive and 23.9 µM (active)” in assay [8]; 23.9 µM (active) in assay [9]; 8.49 µM (active) in [11]; 23.9 µM (active) in assay [13]; 4.77 µM (active) in assay [16]. For the same compound, the Potency result in [10], in assay [12], in assay [17], in assay [18] and in [19] was “inactive” each time.

On to `N#Cc1cc(I)c(O)c(I)c1`, for which the Potency result in assay [1], in assay [2], in assay [4], in assay [5], in [6] and in assay [7] was “inactive” in each case. Besides, the Potency entry in assay [8], in [9], in [10], in assay [11], in assay [12] and in assay [14] was “inactive” in each case. For the same compound, the Potency result in assay [15], in assay [17] and in assay [18] was “inactive” in each case.

`O=C(Nc1ccccc1)Nc1ccnc(Cl)c1`: the Potency entry in assay [1], in assay [2], in [4], in assay [5], in assay [6] and in assay [7] was “inactive” each time. Also, the Potency entry in assay [8], in assay [10], in assay [11], in assay [12], in [14] and in [15] was “inactive” in each case. Moreover, the Potency entry in assay [18] was “inactive”. Moreover, the Potency in assay [20] and in [16] was 19.5 µM (active) each time.

Take `CC(C)=CCOc1c2occc2cc2ccc(=O)oc12`: the Potency result in assay [1], in assay [2], in assay [3], in [5], in assay [6] and in assay [8] was “inactive” in each case. The Potency result in [9], in assay [10], in [11], in assay [12], in assay [14] and in assay [16] was “inactive” throughout. Besides, the Potency entry in [17] and in assay [18] was “inactive” throughout. In addition, the max response in assay [20] was -18% (inactive).

For the compound `Cl/C=C\C[N+]12CN3CN(CN(C3)C1)C2`, the Potency result in assay [1], in [2], in assay [4], in assay [5], in [6] and in assay [8] was “inactive” throughout. The Potency entry in [9], in [10], in assay [11], in assay [12], in [13] and in assay [14] was “inactive” each time. Further, the Potency result in assay [15], in assay [17] and in [18] was “inactive” each time.

With `O=C1CN=C(c2ccccc2)c2cc(Cl)ccc2N1CC1CC1`, the Potency result in assay [1], in assay [2], in [4], in [5], in assay [6] and in assay [7] was “inactive” throughout. Besides, the Potency result in assay [8], in [9], in [11], in assay [12], in [14] and in assay [15] was “inactive” throughout. Further, the Potency result in [18] is “inactive”. Further, in [10], the Potency was 16.3 µM (active).
